Hit rate of the full screen: of about 360,000 compounds, about 16,000 (4.4%) were called active. Inconclusive results (about 9%) are left out. Calls follow the shape of the dose curve; as a rule, active = well fitted inhibition curve with a large enough effect; inconclusive = small, poorly fitted or top-dose-only effect; inactive = no such curve, though single readings can be large or run the other way. The sample as a whole holds a higher share of actives than the screen did.
Target: Bromodomain adjacent to zinc finger domain protein 2B (Homo sapiens) (UniProt Q9UIF8)
Sequence (Q9UIF8 whole entry, looked up, the tested form may be a part): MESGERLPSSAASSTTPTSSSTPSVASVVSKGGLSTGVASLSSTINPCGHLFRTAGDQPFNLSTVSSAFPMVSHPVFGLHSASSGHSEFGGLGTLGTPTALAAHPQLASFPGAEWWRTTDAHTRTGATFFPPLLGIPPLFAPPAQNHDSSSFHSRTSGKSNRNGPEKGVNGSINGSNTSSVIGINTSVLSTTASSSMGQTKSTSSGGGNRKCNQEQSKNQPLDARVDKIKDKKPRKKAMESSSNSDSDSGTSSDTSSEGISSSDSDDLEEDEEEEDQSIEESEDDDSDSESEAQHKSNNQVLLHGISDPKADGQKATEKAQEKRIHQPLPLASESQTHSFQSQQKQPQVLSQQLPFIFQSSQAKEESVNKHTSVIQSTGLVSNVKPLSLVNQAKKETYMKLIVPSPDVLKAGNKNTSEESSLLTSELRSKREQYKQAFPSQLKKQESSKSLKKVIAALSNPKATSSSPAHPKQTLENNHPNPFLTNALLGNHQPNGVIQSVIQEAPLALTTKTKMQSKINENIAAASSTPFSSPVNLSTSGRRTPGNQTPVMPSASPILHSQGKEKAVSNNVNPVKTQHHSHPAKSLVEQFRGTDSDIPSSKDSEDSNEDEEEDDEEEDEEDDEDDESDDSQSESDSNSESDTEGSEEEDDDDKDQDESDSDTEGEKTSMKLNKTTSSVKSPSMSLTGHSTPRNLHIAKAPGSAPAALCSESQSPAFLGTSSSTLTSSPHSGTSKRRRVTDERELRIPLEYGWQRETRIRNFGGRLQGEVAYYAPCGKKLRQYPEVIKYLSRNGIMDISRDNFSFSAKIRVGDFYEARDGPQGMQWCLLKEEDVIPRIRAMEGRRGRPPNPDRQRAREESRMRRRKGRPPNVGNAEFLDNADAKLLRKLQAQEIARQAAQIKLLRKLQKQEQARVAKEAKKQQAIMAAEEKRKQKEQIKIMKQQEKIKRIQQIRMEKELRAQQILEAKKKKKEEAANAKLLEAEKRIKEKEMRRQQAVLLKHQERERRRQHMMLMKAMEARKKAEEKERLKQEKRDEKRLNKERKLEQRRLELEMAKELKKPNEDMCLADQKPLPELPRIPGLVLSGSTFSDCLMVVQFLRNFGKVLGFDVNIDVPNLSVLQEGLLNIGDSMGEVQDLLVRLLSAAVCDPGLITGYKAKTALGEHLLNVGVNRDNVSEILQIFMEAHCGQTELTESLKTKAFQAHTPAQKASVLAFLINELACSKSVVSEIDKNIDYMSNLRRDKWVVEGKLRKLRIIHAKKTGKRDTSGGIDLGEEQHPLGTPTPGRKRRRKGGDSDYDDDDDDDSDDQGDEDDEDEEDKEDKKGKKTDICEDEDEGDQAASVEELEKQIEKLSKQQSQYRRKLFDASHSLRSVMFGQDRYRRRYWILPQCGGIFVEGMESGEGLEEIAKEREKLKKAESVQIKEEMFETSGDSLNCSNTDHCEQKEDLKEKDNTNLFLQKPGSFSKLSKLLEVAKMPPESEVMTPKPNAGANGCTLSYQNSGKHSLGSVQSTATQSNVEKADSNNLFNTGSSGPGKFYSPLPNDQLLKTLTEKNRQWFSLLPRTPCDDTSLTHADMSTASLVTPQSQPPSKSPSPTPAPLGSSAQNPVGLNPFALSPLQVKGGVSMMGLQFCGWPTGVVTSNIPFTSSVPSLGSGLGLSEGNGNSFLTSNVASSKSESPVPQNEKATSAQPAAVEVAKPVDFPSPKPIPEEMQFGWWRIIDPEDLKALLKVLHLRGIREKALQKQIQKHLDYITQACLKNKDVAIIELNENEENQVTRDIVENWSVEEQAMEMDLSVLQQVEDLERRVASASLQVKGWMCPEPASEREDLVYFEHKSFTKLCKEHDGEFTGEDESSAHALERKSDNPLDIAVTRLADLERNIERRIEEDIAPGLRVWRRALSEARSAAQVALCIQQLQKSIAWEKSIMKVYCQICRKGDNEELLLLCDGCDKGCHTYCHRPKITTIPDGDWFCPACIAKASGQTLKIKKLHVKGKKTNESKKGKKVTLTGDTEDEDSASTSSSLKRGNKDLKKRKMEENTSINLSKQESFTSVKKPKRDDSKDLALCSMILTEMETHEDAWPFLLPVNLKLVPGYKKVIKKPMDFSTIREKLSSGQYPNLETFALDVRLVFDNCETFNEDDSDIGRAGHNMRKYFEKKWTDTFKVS
Assay: qHTS Assay for Inhibitors of BAZ2B; also: nearly all actives have a fitted effect of over 60% in size
Details: AlphaScreen BAZ2B-H3K14Ac peptide displacement; series mostly up to 114 µM
Description: BAZ2B (bromodomain adjacent to zinc finger domain, 2B) belongs to a family of ubiquitously expressed bromodomain containing proteins, which biological function has not yet been elucidated. […] The interaction of BAZ2B with ISWI mediated by the BAZ1 motif has recently been described. […] The protocol is based on the AlphaScreen (PerkinElmer) displacement assay developed by NCGC [5], but uses the peptide ligand Biot-H3K14Ac, a high affinity binding partner for BAZ2B, in an AlphaScreen format. Although AlphaScreen has significant advantages with its utility in a variety of epigenetic target assays, the primary screening data provided in this deposition should be used with caution due to the prevalence of screening artifacts. The top compound concentration tested was 110uM in this assay, which increases number of actives and potential artifacts. An AlphaScreen counterscreen is highly recommended to be run against any putative actives to eliminate non-specific artifacts. Alternatively, one can use other AlphaScreen assays in PubChem to filter out promiscuous hits. Eberharter, A. et al. ACF1 improves the effectiveness of nucleosome mobilization by ISWI through PHD-histone contacts. The EMBO journal 23, 4029-4039. 2004. PMID: 15457208 [2] Jones, M.H. et al. A novel family of bromodomain genes. Genomics 63, 40-45. 2000. PMID: 10662543 [3] Yasgar, et al. Compound Management for Quantitative High-Throughput Screening. JALA. 2008 Apr;13(2):79-89. PMID: 18496600 [4] Inglese, et al. Quantitative high-throughput screening: a titration-based approach that efficiently identifies biological activities in large chemical libraries. Proc Natl Acad Sci. 1;103(31):11473-8. 2006. PMID: 16864780 [5] Quinn et al. A chemiluminescence-based method for identification of histone lysine methyltransferase inhibitors. Mol Biosyst 6(5): 782-8. 2010. PMID: 20567762 [6] Baell,Holloway. New substructure filters for removal of pan assay interference compounds (PAINS) from screening libraries and for their exclusion in bioassays. J Med Chem. 53(7):2719-40. 2010. PMID: 20131845 NIH Molecular Libraries Probe Production Network [MLPCN] NIH Chemical Genomics Center [NCGC] Structural Genomics Consortium (SGC) NIH Grant: 5U54 MH084681-02
To each well of a 1,536w plate, 2ul of BAZ2B protein (final 50nM) and 1ul biotinylated histone peptide acetylated at Lys14 [b-H3(5-23)K14Ac] (final 50nM) were added in 1x PBS buffer, pH 7.4, containing 0.01% Tween-20, using a nanoliter dispenser. Formation of a protein-peptide complex proceeded at room temperature for 30 min. A Kalypsys pin-tool was employed to transfer 23 nL of library compound solution in DMSO to each well. Following a 30 min incubation of the protein-peptide complex with compounds at room temperature, a mixture of 40 ug/mL each streptavidin-coated donor and nickel chelate acceptor AlphaScreen beads (final 10 ug/mL) were added in a 1ul dispense for a final volume of 4ul. A brief centrifugation followed (1000rpm, 1 min) and were then incubated protected from the light for 20 min at room temperature. Plates were read on an EnVision multilabel plate reader using the 1,536 plate HTS AlphaScreen aperture (excitation time 80 ms, measurement time 240 ms).
% is scaled to controls: 0 for no effect and ±100 for the full control effect; potency is read from the fitted curve at half-maximal effect.

Potency, inactive:
Cc1ccc(-c2nnc(Nc3cccc(Br)c3)c3ccccc23)cc1S(=O)(=O)NCC1CCCO1 (centres undefined)
COc1ccccc1N1CCN(C(=O)C2CCN(S(=O)(=O)c3c(C)noc3/C=C/c3ccc(C)cc3)CC2)CC1
COC(=O)c1cnn(-c2ccc(C(=O)Nc3ccc(OC(F)(F)F)cc3)cc2)c1N
Cc1cccc(C(=O)Nc2nnc(S(=O)(=O)N3CCCCCC3)s2)c1
CCCCOc1ccc(C(=O)N2CC(=O)Nc3ccc(Br)cc3C2c2ccc(F)cc2)cc1 (centres undefined)
CCc1ccc(N2C(=O)CN(S(=O)(=O)CC)CC2(C)C(=O)NC2CCCCC2)cc1 (centres undefined)
CCn1nc(C(=O)Nc2ccc(N3CCOCC3)cc2)c2ccccc2c1=O
Cc1cc(C(=O)Nc2cccc(C(F)(F)F)c2)c2c(C)nn(-c3cccc(F)c3)c2n1
CCN(CC)C(=O)CSc1nc2ccsc2c(=O)n1Cc1ccccc1Cl
CC(C)CCN(C(=O)Nc1ccc(Cl)c(Cl)c1)C(C)c1cccs1 (centres undefined)
COc1ccc(-c2noc(CCC(=O)N(C)c3ccccc3C)n2)cc1
CCOC(=O)C1CCN(c2nc3c(S(=O)(=O)c4ccc(CC)cc4)nnn3c3ccc(Cl)cc23)CC1
COCCn1c(C)cc(C(=O)COC(=O)CNC(=O)c2ccco2)c1C
CCCN1CN=C(NS(=O)(=O)c2ccc(NC(C)=O)cc2)NC1
O=C(NCc1ccc(Cl)cc1)NCc1ccc(Cl)cc1
COc1cccc(C2/C(=C(/O)c3ccc(F)cc3)C(=O)C(=O)N2CCN(C)C)c1 (centres undefined)
Cc1ccccc1NC(=O)Nc1ccccc1N1CCCCC1
CCCN(CCC)C(=O)Cn1c(=O)n(-c2ccc(Cl)cc2)c(=O)c2c3c(sc21)CCCCC3
CCOc1ccc(CCNC(=O)c2ccc3c(c2)sc2nc(-c4ccc(F)cc4)cn23)cc1OCC
O=C(CC1N=C2c3ccccc3N=C(SCc3cccc(Cl)c3)N2C1=O)NCc1ccc2c(c1)OCO2 (centres undefined)
CCc1nnc(NC(=O)c2ccc(S(=O)(=O)NC3CCCCC3)cc2)s1
Cc1ccc(/C=C2\SC(=S)N(CCC(=O)Nc3ccc(O)cc3)C2=O)cc1
O=C(O)c1cccc(NC(=S)N/N=C/c2c[nH]c3ccccc23)c1
Fc1ccccc1Oc1ncnc2c1oc1ccccc12
N#Cc1c2c(c(-c3ccccc3)[nH]c1=O)CCCC2
Cc1ccc(Cl)cc1N(C)C(=O)C1CCCN(c2ncnc3onc(-c4ccc(F)cc4)c23)C1 (centres undefined)
Cc1ccc(Cc2nc3ccccc3nc2SCC(=O)Nc2cccc(C(F)(F)F)c2)cc1
CCOc1ccc(Nc2nc3c(S(=O)(=O)c4cccc(Cl)c4)nnn3c3ccsc23)cc1
Cc1ccccc1NC(=O)Cn1cc(C(=O)c2cccs2)c2ccccc21
O=c1c2ccccc2c(-c2ccc(Br)cc2)nn1Cc1ccccc1
CN(c1ccccc1)c1ccc(/C=c2\s/c(=C(/C#N)C(=O)C(C)(C)C)n(Cc3ccco3)c2=O)cc1
O=C(NCCCc1ccccc1)C(=O)c1c[nH]c2ccccc12
Cc1cc2[nH]ncc2cc1NC(=S)NC(=O)c1ccccc1
COc1ccccc1NC(=O)CSC1=Nc2ccccc2C2=NC(CC(=O)NCc3cccs3)C(=O)N12 (centres undefined)
C/C(=N\NC(=O)Cc1ccc(Br)cc1)c1cccnc1
Cc1ccc(N(CC(=O)NCc2ccc(Cl)cc2)S(=O)(=O)N(C)C)cc1
CCOC(=O)N1CCc2c(sc3c2C(=O)NC(c2ccccc2F)N3)C1 (centres undefined)
Cc1cccc(C2=N/C(=C/c3cccs3)C(=O)O2)c1
COc1cc2cc(C(=O)N/N=C/c3cccc(OC)c3OC)[nH]c2cc1OC
COc1ccc(CNc2nc(-c3ccc(Cl)cc3)cc(C(F)(F)F)n2)cc1
Cn1c(=O)n(Cc2c(F)cccc2Cl)c(=O)c2c1nc1n2CCN1c1ccc(F)cc1
COc1ccc2[nH]cc(CCN3C(=O)c4ccc(C(=O)O)cc4C3=O)c2c1
CC(C)CNC(=O)C(=O)Nc1ccc(N(C)C)cc1
CCCC(=O)C1=C(N(C)c2ccccc2)CC(C)(C)C(C(=O)OC)C1=O (centres undefined)
CCOc1ccc(CNCc2c(C(=O)O)c(C)n(Cc3cccc(OC)c3)c2C)cc1OC
Cn1c(=O)c2c(nc(SCC(=O)Nc3ccc(F)cc3)n2Cc2ccccc2)n(C)c1=O
Cc1ccsc1/C=N/Nc1ccc(Cl)nn1
CCOc1ccc(NC(=O)c2ncoc2-c2ccco2)cc1
O=C(Nc1ccccc1)O/N=C1\CCCCC1c1ccc([N+](=O)[O-])cc1[N+](=O)[O-] (centres undefined)
O=C(Cc1ccc(F)cc1)N/N=C/c1ccc2c(c1)OCO2
COc1ccc(OC)c(-c2noc(N3CCN(c4cc(Cl)ccc4C)CC3)n2)c1

Potency, active:
CCOc1ccccc1OCCCNCc1ccccc1 79.4 µM
COc1ccc(-c2nc3n(c2Br)CCC3)cc1 50.1 µM
S=C(c1ccc(-c2ccccc2)o1)N1CCCCC1 35.5 µM
Cc1ccc(-c2nn(-c3ccccc3)cc2/C=C2\SC(=S)N(CCCCCC(=O)O)C2=O)o1 6.31 µM
COc1ccc(S(=O)(=O)NCC(c2ccc(N(C)C)cc2)N2CCc3ccccc32)cc1OC (centres undefined) 11.2 µM
CN(C)CCCn1c(-c2ccc(Cl)cc2)csc1=Nc1ccccc1 12.6 µM
Cc1ccc(-n2nc3c(=O)n(C(C)C(=O)NCc4ccc5c(c4)OCO5)nc(C)c3c2C)cc1 (centres undefined) 79.4 µM
CCN(CC)CCOCCOc1ccc(Cl)c2ccccc12 79.4 µM
Cc1ccc(C2C3=C(Nc4[nH]n(-c5ccccc5)c(=O)c42)c2ccccc2C3=O)cc1 (centres undefined) 35.5 µM
Cc1ccnc(-n2sc3ccccc3c2=O)n1 25.1 µM
CCCn1c(NCc2ccc(N(CC)CC)cc2)nc2ccccc21 39.8 µM
COc1ccc(N2CCN(C(=O)/C(C#N)=C/c3ccccc3)CC2)cc1 50.1 µM

Activity change, negative = inhibition, inactive:
CCCCN1C(=O)/C(=C2/Sc3ccc(Cl)cc3N2CC)SC1=S 8.39% [at 57.1 µM]

— PubChem BioAssay AID504333 (National Center for Advancing Translational Sciences (NCATS), 2011)
